PubChem BioAssay
Active and inactive are the calls of the source.

Experiments:
[1] = compound effects on lung adenocarcinoma cell viability – A549, calcein-AM fluorescence, 48 h, basal, profiling panel (AID 1162); conditions: higher = more signal
[2] = compound effects on differentiated 3T3-L1 adipocyte viability – cell-based, 3T3-L1 adipocytes, calcein-AM fluorescence, 48 h, basal, profiling panel (AID 1163); conditions: 3T3-L1 adipocytes viability, higher = more signal
[3] = compound effects on hepatocellular carcinoma cell viability – HepG2, calcein-AM fluorescence, 48 h, basal, profiling panel (AID 1164); conditions: higher = more signal
[4] = compound effects on multiple myeloma cell viability – MM1S, calcein-AM fluorescence, 48 h, basal, profiling panel (AID 1165); conditions: higher = more signal
[5] = calcein-AM signal in unstimulated myeloma cells – cell-based, calcein-AM fluorescence, 48 h, PK04 Diversity Set, profiling panel (AID 1166); conditions: RPMI8226 myeloma viability, higher = more signal;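 note: cells grown under basal conditions without added stimulus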
[6] = JC-1 mitochondrial signal, unstimulated HepG2 cells – cell-based, JC-1 fluorescence, 24 h, 100 nL compound, profiling panel (AID 1167); conditions: HepG2 mitochondrial potential, higher = more signal
[7] = JC-1 mitochondrial signal, unstimulated adipocytes – cell-based, JC-1 fluorescence, 3T3-L1 adipocytes, 24 h, 100 nL compound, profiling panel (AID 1168); conditions: JC-1 mitochondrial fluorescence, higher = more signal, called active from +8 up or from −8 down
[8] = JC-1 mitochondrial signal, unstimulated myeloma cells – cell-based, JC-1 fluorescence, RPMI8226, 24 h, 100 nL compound, profiling panel (AID 1169); conditions: JC-1 mitochondrial potential fluorescence, higher = more signal
[9] = JC-1 mitochondrial signal, unstimulated MM1S myeloma – cell-based, JC-1 fluorescence, 24 h, 100 nL compound, profiling panel (AID 1170); conditions: MM1S mitochondrial potential, higher = more signal
[10] = resazurin metabolic signal in A549 cells – cell-based, resazurin fluorescence, 24 h, PK04 Diversity Set, profiling panel (AID 1171); conditions: A549 viability, higher = more signal, called active from +8 up or from −8 down
Note: test concentration not given here.

Compound	z-score [1]	z-score [2]	z-score [3]	z-score [4]	z-score [5]	z-score [6]	z-score [7]	z-score [8]	z-score [9]	z-score [10]
COc1cc(COC(C)=O)ccc1OC(C)=O	1.97	0.223	1.5	-0.0098	-1.49	-0.367	0.374 (inactive)	-0.219	0.528	0.339 (inactive)
C=CCOC(=O)[C@H]1[C@@H]2C(=O)O[C@@H](c3ccccc3)[C@@H](c3ccccc3)N2[C@@H](c2ccc(OCCOC(=O)[C@@H]3C[C@@H]4C(=O)N[C@@H](CCCCNC(C)=O)C(=O)N4[C@@H]3c3ccc(O)cc3)cc2)[C@]12C(=O)Nc1ccccc12	-0.41	1.85	-0.578	-0.0774	-0.133	-1.7	0.703 (inactive)	-0.611	-0.95	-1.57 (inactive)
COCCOC(=O)N1C(=O)[C@@]2(c3cc(C#CC4(O)CCCCCC4)ccc31)[C@H](c1ccccc1OCCO)N1[C@H](c3ccccc3)[C@H](c3ccccc3)OC(=O)[C@H]1[C@@H]2C(=O)N1CCN(c2ncccn2)CC1	-0.244	-0.464	1.4	-0.404	-1.14	0.673	1.86 (inactive)	-0.965	-1.05	-0.461 (inactive)
COc1ccc(-c2cc3c(c(-c4ccc(Oc5ccccc5)cc4)n2)[Si](C(C)C)(C(C)C)OC3)cn1	-0.599	-0.377	0.645	-1.19	-1.75	-1.43	-0.47 (inactive)	-0.845	-0.973	1.07 (inactive)
COc1cc2c(cc1OC)CN(C(=O)[C@@H]1[C@H]3C(=O)O[C@H](c4ccccc4)[C@H](c4ccccc4)N3[C@H](c3ccccc3OCCO)[C@@]13C(=O)Nc1ccc(C#CCCO)cc13)CC2	1.26	0.784	0.665	-0.777	-0.803	0.453	1.2 (inactive)	-1.21	-0.107	1.28 (inactive)
COC(=O)[C@@]1(Cc2ccc(OC)cc2)[C@H]2c3cc(C(=O)N4CCCC4)n(CCN4CNCC4=O)c3C[C@H]2CN1C(=O)c1ccccc1	-0.215	0.0334	-0.137	-0.105	-2.17	0.696	-0.514 (inactive)	-0.429	-0.162	-0.936 (inactive)
COc1cc2c(cc1O)C(C1CC1)N(Cc1sc3ccccc3c1Cl)CC2 (stereo not given)	-4	0.0337	-4.15	-3.32	-4.44	-3.67	-1.07 (inactive)	-0.858	-0.539	-0.663 (inactive)
O=C(CS)NCCCCCCNC(=O)[C@@H]1C[C@@H]2C(=O)N[C@@H](Cc3ccccc3)C(=O)N2[C@@H]1c1cccc(OCCO)c1	-0.55	0.363	0.371	-0.204	0.537	-1.28	0.476 (inactive)	0.198	-0.143	-0.436 (inactive)
CC1(C)[C@@H]2CC(C(O)C3C=CC4C(=O)N(c5ccccc5)C(=O)C4N3Nc3ccc([N+](=O)[O-])cc3)=C[C@H]1C2 (stereo not given in full)	-0.0923	-0.484	-0.0345	0.114	0.287	-1.41	-2.48 (inactive)	0.428	-1.09	0.539 (inactive)
C=CC1(C(=O)OC)CC=C(C(=O)OC)CC1 (stereo not given)	0.211	0.0237	-0.287	0.835	-0.0765	1.27	0.562 (inactive)	-0.093	-1.42	0.45 (inactive)
C=CCOC(=O)[C@H]1[C@@H]2C(=O)O[C@@H](c3ccccc3)[C@@H](c3ccccc3)N2[C@@H](c2ccc(OCCOC(=O)[C@@H]3C[C@@H]4C(=O)N[C@@H](CC(C)C)C(=O)N4[C@@H]3c3ccc(O)cc3)cc2)[C@]12C(=O)Nc1ccccc12	-1.02	0.385	-0.529	-0.206	0.162	-1.89	0.0514 (inactive)	-0.89	-0.836	0.414 (inactive)
COC(=O)[C@@]1(Cc2ccccc2)[C@H]2c3cc(C(=O)N4CCCC4)n(Cc4ccc(S(C)(=O)=O)cc4)c3C[C@H]2CN1C(=O)c1ccccc1	-0.235	0.949	-0.838	-1.09	-1.68	2.43	-1.62 (inactive)	0.148	-0.659	0.142 (inactive)
O=C1C[C@@](C(=O)NCCN2CCOCC2)(c2ccc([N+](=O)[O-])cc2)[C@@H](c2ccc(CO)cc2)N1CC12CC3CC(CC(C3)C1)C2	-2.97	0.0433	-3	-3.83	-4.23	-2.04	-0.907 (inactive)	-0.893	-0.615	-2.06 (inactive)
CC(C)C(=C=CC[C@H](O)c1ccc(OCCO)cc1)CCO	0.421	0.799	0.101	-3.35	-2.14	-1.55	-0.722 (inactive)	-0.881	-0.0147	1.05 (inactive)
CCC[C@@H]1C[C@@]1(CCC)[C@@H](NS(=O)(=O)c1cccc2cccnc12)c1ccc(Cl)cc1	1.54	-1.13	0.112	0.0781	-0.99	3.46	0.112 (inactive)	0.137	-0.855	-0.132 (inactive)
CC1CC/C=C\[C@H]2OC34C=CCN(Cc5ccccc5)C(=O)[C@H]3N(CCCO)C(=O)[C@@H]4C2C(=O)O1 (stereo not given in full)	-0.0905	0.324	-0.0453	-0.142	0.197	0.0693	0.237 (inactive)	-0.0499	1.68	-0.433 (inactive)

Compound	z-score [1]	z-score [2]	z-score [3]	z-score [4]	z-score [5]	z-score [6]	z-score [7]	z-score [8]	z-score [9]	z-score [10]
COC(=O)[C@@]1(CCS(=O)(=O)c2ccccc2)N=C(c2ccc(OCCCO)cc2)O[C@H]1c1ccccc1CN=[N+]=[N-]	-1.33	-0.688	-1.12	-1.92	-2.59	-1.13	0.877 (inactive)	-1.22	-1.56	-2.08 (inactive)
COc1cc2c(cc1O)C(c1cccs1)N(C)CC2 (stereo not given)	-0.416	-0.344	0.448	0.405	0.586	-1.13	-0.0427 (inactive)	-0.0651	-1.06	-0.568 (inactive)
CCCC[C@@H]1C[C@H]1[C@@H](NC(=O)C(C)(C)C)c1ccc(C(F)(F)F)cc1	-1.63	0.434	-1.6	-2.43	-3.05	-0.754	-1.64 (inactive)	-0.204	-1.8	0.419 (inactive)
COCCCNC(=O)[C@]1(CCC(=O)OC(C)(C)C)N=C(c2ccc(OCCCO)cc2)O[C@@H]1c1ccccc1CN=[N+]=[N-]	-0.651	-0.579	-0.421	-0.658	0.338	-0.255	-0.2 (inactive)	-0.315	-0.272	0.743 (inactive)
CCCC[C@@H]1C[C@H]1[C@@H](NC(=O)c1ccco1)c1ccccc1C(F)(F)F	-2.09	-1.51	-0.489	-1.1	-0.484	-1.7	-1.22 (inactive)	-0.583	-0.481	-0.26 (inactive)
COC(=O)[C@@]1(Cc2ccc(OC)cc2)[C@H]2c3cc(C(=O)N(C)C)n(Cc4ccccn4)c3C[C@H]2CN1C(=O)c1ccccc1	-0.865	0.626	-0.319	-0.684	-1.31	2.05	-1.46 (inactive)	0.155	0.016	-0.793 (inactive)
[N-]=[N+]=NCc1ccccc1[C@@H]1OC(c2ccc(OCCCO)cc2)=N[C@]1(Cc1ccccc1)C(N)=O	0.88	1.5	0.493	-0.527	-1.63	1.49	-0.534 (inactive)	-0.75	-1.1	0.479 (inactive)
COC(=O)C(CC#Cc1ccc2c(c1)[C@]1(C(=O)N2)[C@H](c2ccc(OCCO)cc2)N2[C@H](c3ccccc3)[C@H](c3ccccc3)OC(=O)[C@H]2[C@@H]1C(=O)Nc1nc2ccccc2s1)C(=O)OC	0.214	0.368	0.94	-2.56	-2.73	-2.98	1.67 (inactive)	-1.11	-1.29	0.84 (inactive)
CC(CO)N1C(=O)[C@@H]2C3C(=O)OCCC/C=C\[C@H]3OC23C=CCN(C(C)(C)C)C(=O)[C@@H]13 (stereo not given in full)	-0.241	-0.557	0.775	1.41	0.995	0.285	0.521 (inactive)	-0.458	-1.26	-0.717 (inactive)
C=CC(=C)[C@H]1Oc2ccccc2S(=O)(=O)N2CCC[C@@H]12	0.159	0.0997	-1.23	-0.391	-1.64	-0.708	-0.0333 (inactive)	-0.295	0.941	0.0255 (inactive)
CCC(CC)C(O)C1C=CC2C(=O)NC(=O)C2N1Nc1ccccn1 (stereo not given)	-0.651	-0.883	0.0063	0.152	0.0749	-0.29	-0.414 (inactive)	-0.07	-0.138	-0.801 (inactive)
[N-]=[N+]=Nc1ccccc1[C@@H]1OC(c2ccc(OCCCO)cc2)=N[C@]1(CCS(=O)(=O)c1ccccc1)C(N)=O	-0.811	-0.267	-0.554	-0.648	0.0806	-2.73	-1.91 (inactive)	-0.0842	-0.305	0.404 (inactive)
CCN(CC)c1ccc(N2CC=CC34O[C@@H]5C=CCCOC(=O)C5[C@H]3C(=O)N(CCCCCCO)[C@@H]4C2=O)cc1 (stereo not given in full)	0.75	1.45	0.239	1.97	0.401	0.432	-0.641 (inactive)	-0.197	-0.585	1.02 (inactive)
O=C1O[C@H](c2ccccc2)[C@H](c2ccccc2)N2[C@H]1[C@@H](C(=O)N1CCCCCCC1)[C@]1(C(=O)Nc3ccc(C#CC4=CCCCC4)cc31)[C@H]2c1ccc(OCCO)cc1	-0.733	1.67	-0.103	-0.0425	-1.4	-1.68	-5.35 (inactive)	-1.02	-0.729	-0.0973 (inactive)
O=C1c2ccccc2[C@](Cc2ccccc2I)(C(=O)NCC(F)(F)F)[C@H](c2ccc(CO)cc2)N1Cc1ccccc1Cl	0.0986	0.46	0.0068	-1.06	-1.55	0.798	0.149 (inactive)	-0.68	-1.34	1.57 (inactive)
C=C(CC1([C@@H](NP(=O)(c2ccccc2)c2ccccc2)[C@H]2C[C@@H]2CCCC)CC1)c1ccccc1	-0.665	-0.523	-0.721	-2.74	-3.25	-2.48	-0.841 (inactive)	-0.968	-1.92	4.95 (inactive)
